Screens deposited in PubChem BioAssay by Sanford-Burnham Center for Chemical Genomics.
In the library only some 4% were active in any assay of this set; here they are far more common.
HIF-2a block: HIF-2a reporter inhibitors, primary screen, luminescence, 786-0 RCC cells | 786-0 RCC cells HIF-2a reporter, luciferase luminescence, overnight | hit rate 0.72% among 360,000 | inhibition, % at 18.8 µM;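 active = inhibition of the luminescence signal of 40% or more relative to plate controls, in a single-dose primary screen at 18.75 µM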
CF NFkB inh: inhibitors of PAF-induced NF-kB signaling, primary screen, cell-based, GFP fluorescence, uHTS; KKLEB NF-kB-GFP reporter, GFP fluorescence overnight; inhibition, % at 5 µM; hit rate 0.86% among 360,000; AID 588850, 2011;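 active = at least 50% inhibition at 5 µM, scaled per plate between neutral and stimulator controls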;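 note: PAF is a Pseudomonas aeruginosa culture filtrate used as stimulus; plate controls were PAF-stimulated DMSO wells for no effect and unstimulated DMSO wells for full effect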
TROY NFkB inh: inhibitors of TROY-driven NF-kB signaling, primary screen, Q293 LMP1-TROYcd cells, NF-kB luciferase, uHTS; hit rate 0.98% among 360,000; inhibition, % at 10 µM; Q293 LMP1-TROYcd NF-kB luciferase reporter, 4 h; AID 1347056, 2019;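 active = compounds whose plate-normalised and pattern-corrected inhibition of the luciferase reporter signal at the single screening dose is 50% or more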
Peg3 promoter: Peg3 promoter-driven luciferase inhibitors, primary screen, cell-based, HeLa, luciferase luminescence; AID 588405, 2011; inhibition, % at 20 µM; HeLa PEG-Prom luciferase reporter, overnight; hit rate 1.7% among 360,000;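 active = inhibition of at least 50% at 20 µM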
TWEAK Fn14 block: inhibitors of TWEAK-Fn14 signaling, primary screen, luciferase reporter cells, uHTS; AID 1159606, 2016; hit rate 2% among 360,000; inhibition, % at 10 µM; TWEAK-stimulated Fn14 reporter cells, luciferase luminescence, 8 h; in the data active = inhibition above about 50%
KKLEB cytotox: cytotoxicity in KKLEB CF airway cells, primary screen, cytotoxicity control for CF NF-kB inhibitor project, cell-based, uHTS, fluorescence assay plates. AID 602141, 2011. activity change (cytotoxicity), % at 5 µM. hit rate 0.36% among 360,000. KKLEB CF airway cells viability, ATPlite luminescence, overnight; hits give low values; cells stimulated with P. aeruginosa culture filtrate;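 active = corrected activity change at or below -50% at 5 µM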
* = called active by the depositor; x = no result shown.

SMILES	HIF-2a block	CF NFkB inh	TROY NFkB inh	Peg3 promoter	TWEAK Fn14 block	KKLEB cytotox
Cc1ccc(NC(=O)c2cc(S(=O)(=O)N3CCOCC3)ccc2F)c(C)c1	-48.8	14.1	-20.3	-32.5	79.7*	-6.0
COc1ccc2[nH]c3c(c2c1)CCn1c-3nc2ccccc2c1=O	-197.3	2.0	8.6	-120.6	51.4*	-21.2
COC(=O)c1cc(=O)n(Cc2ccc(OC)cc2)c(=NCc2ccc(OC)cc2)s1	14.7	3.4	13.7	12.0	-5.5	1.6
CCOc1ccccc1CNS(=O)(=O)c1ccc(-c2cnc(C3CC3)o2)cc1	22.9	46.3	56.3*	16.6	32.6	-28.5
CCOC(=O)c1c(C2CC2)csc1NC(=O)COC(=O)c1ccc[n+]([O-])c1	11.3	-15.1	-0.9	-6.6	-9.5	6.3
CC1=C/C(=N\Nc2ccccc2[N+](=O)[O-])CC(C)(C)C1	-10.6	3.6	58.4*	-14.6	12.4	4.6
CCN(CC(=O)NC1CCS(=O)(=O)C1)S(=O)(=O)c1cc(Br)ccc1Br (configuration not stated)	9.6	-8.2	0.8	-1.3	7.5	16.2
COc1ccc(S(=O)(=O)Nc2cc(SCC(=O)O)c(O)c3ccccc23)cc1	-2.5	78.5*	50.9*	10.3	92.8*	-21.1
Cc1ccc(Oc2ccc(OCC(=O)NC3CCS(=O)(=O)C3)cc2)cc1 (configuration not stated)	26.3	-0.9	31.0	17.3	16.8	-6.7
O=Nc1c(O)n(Cc2cccc(C(F)(F)F)c2)c2ccccc12	27.9	50.7*	19.9	38.0	18.4	-15.5
CC(C)(CO)CN1CCC(n2nccc2NC(=O)C2CCOC2)CC1 (configuration not stated)	3.1	-0.9	0.5	13.3	-10.2	-7.9
COc1ccc(Cc2n[nH]c(=S)n2NC(=O)Nc2ccc(Cl)c(Cl)c2)cc1	3.0	19.5	28.1	32.8	-24.8	-13.1
COc1cc(/C=C2\SC(=S)N(CCC(=O)N3CCN(C)CC3)C2=O)cc(OC)c1OC	-0.5	9.7	-1.2	16.8	-15.9	3.3
COc1cc(/C=N/Nc2nc3c(c(=O)n(C)c(=O)n3C)n2Cc2ccccc2)ccc1OC(=O)c1ccco1	-29.4	-78.8	42.4	21.8	71.7*	9.3
O=C(NCC(O)c1ccc([N+](=O)[O-])cc1)C(c1ccccc1)c1ccccc1 (configuration not stated)	7.3	0.6	1.6	8.6	4.6	-1.0
COc1ccccc1NC(=O)/C(=C\c1cccnc1)NC(=O)c1ccc(C)cc1	14.2	-12.6	4.2	12.9	61.0*	0.1
COc1ccc(C(=O)Nc2nc3ccccc3s2)cc1	-36.0	-56.5	49.4	-50.0	97.9*	-21.5
COc1cccc(CNc2nc3cc(-c4ccccc4)sc3c(=O)n2C)c1OC	-121.4	24.6	28.9	11.0	63.2*	-22.9
COc1ccc2cc3cc(C(=O)N4CCCCC4C)oc3nc2c1 (configuration not stated)	-89.6	-30.4	5.1	-193.2	30.7	-9.7
O=C(NC(Cc1c[nH]c2ccccc12)C(=O)N/N=C/c1ccc(Cl)cc1)c1cccs1 (configuration not stated)	19.0	-2.8	28.5	35.9	52.8*	7.9
Cc1ccc(C(=O)OCCN2CCN(c3ncc(C(F)(F)F)cc3Cl)CC2)cc1	15.2	7.6	x	12.7	0.8	-2.5
CC(C)C(c1nnnn1Cc1ccc2c(c1)OCO2)N1CCN(c2ccccc2)CC1 (configuration not stated)	26.5	-4.4	-26.1	18.8	-12.7	7.1
COc1ccc(C(=O)/C(C#N)=N/Nc2ccc([N+](=O)[O-])cc2)cc1	-1.4	56.3*	62.8*	37.8	59.0*	-33.3
C=CCN(c1ccc(C(=O)N2CCN(c3ccc(F)cc3)CC2)cc1)S(C)(=O)=O	-4.8	13.8	4.8	1.2	1.6	0.0
CC(=O)n1cc([C@@H]2C=C(C(=O)N3CCOCC3)O[C@H](OCCCCO)C2)c2ccccc21	10.6	-31.4	-3.0	-3.7	-13.6	-5.9
SMILES	HIF-2a block	CF NFkB inh	TROY NFkB inh	Peg3 promoter	TWEAK Fn14 block	KKLEB cytotox
CCCN(CCC)c1ccc(/C=C/c2ccc3cc(OCC)ccc3n2)cc1	-172.4	4.1	10.9	-213.3	42.8	-4.5
FC(F)(F)c1cccc(Oc2nc(-c3ccccc3)nnc2C(F)(F)F)c1	7.3	-3.4	2.8	5.9	3.3	-2.6
O=C1/C(=C/c2ccccc2)SC(=S)N1CC(=O)N1CCCCC1c1cccnc1 (configuration not stated)	72.9*	33.8	5.0	58.7*	-11.4	-13.7
COc1ccc(Nc2nc(N3CCCC3)c3ccccc3n2)cc1	6.3	-36.1	46.0	60.2*	6.1	0.8
CCCNS(=O)(=O)c1ccc(CCC(=O)Nc2cc(Cl)ccc2Oc2ccccc2)cc1	18.9	-1.9	24.8	41.3	66.1*	-7.1
COc1ccc(NC(=O)Cn2nnc(-c3ccccc3NS(=O)(=O)c3ccccc3)n2)cc1	27.8	3.5	32.8	26.9	54.3*	-15.5
Cc1ccccc1C(=O)Nc1cccc(-c2cn3ccccc3n2)c1	-129.6	-1.7	-5.7	-77.7	2.0	0.7
CC(=O)c1cc(C#N)c(N2CCN(c3ccccc3)CC2)nc1C	-105.2	-16.7	-12.0	-39.9	-20.8	19.6
CCn1nnnc1SCC(=O)N1c2ccccc2Sc2ccccc21	11.4	14.3	34.7	8.9	63.2*	-4.1
N#Cc1cccc(NC(=O)COC(=O)c2cccc(N3C(=O)c4ccccc4C3=O)c2)c1	11.9	2.1	-7.6	11.3	-3.7	-1.3
O=c1[nH]c(C2CCCN(S(=O)(=O)c3cccc(Cl)c3)C2)nc2c1nnn2Cc1ccc2c(c1)OCCO2 (configuration not stated)	23.1	17.2	33.6	51.0*	-1.7	13.2
COc1ccc(NC(=O)/C(C#N)=C\c2cc(C)n(-c3ccc4c(c3)OCO4)c2C)cc1	-33.5	35.0	20.9	8.6	51.4*	-31.7
N=C1SCC(=O)N1c1ncc(Cc2ccc(F)cc2)s1	-22.1	-40.2	33.1	5.0	102.8*	5.1
CCOc1ccc2nc(COC(=O)c3ccncc3)c(C(=O)c3ccccc3)[n+]([O-])c2c1	-125.1	-9.7	61.1*	-121.5	52.0*	6.5
O=C(CSc1ccc([N+](=O)[O-])cc1)NCC1CCCCC1	0.4	17.6	-12.4	-0.6	-0.2	-11.4
O=C(N/N=C/c1ccc[nH]1)c1c[nH]c2ccccc12	-29.2	11.2	-50.6	-108.1	-22.9	-11.5
O=C(O)CSc1nc2sc3c(c2c(=O)n1Cc1ccccc1)CCCCC3	-190.9	6.8	57.2*	-133.2	50.8*	0.9
OCCCNc1ncnc2c1[nH]c1ccccc12	9.7	13.0	-12.3	3.9	-5.8	-4.7
O=C(COC(=O)c1ccc(O)cc1O)NCCN1C(=O)CSC1=O	5.4	11.4	-14.9	8.3	7.4	-0.4
CN(C(=O)/C=C/c1ccc(F)cc1)C1CCCCC1	-250.8	3.1	-23.0	-280.4	5.9	-11.0
COc1ccc(C2(C(=O)Nc3ccccc3)CCOCC2)cc1	4.2	-10.2	1.5	18.9	67.1*	5.0
